Results from article PMC4336329 (PLoS ONE, 2015).
In all, about 310,000 compounds went through this assay and about 14,000 (4.5%) showed an effect of 50% or more. Effects have a minus sign here. The sample holds strong results, similar compounds and a random draw of the others, so the mix is not that of the screen.

molecular target: human ether-à-go-go-related gene (hERG) potassium channel (human, UniProt Q12809); assay: primary screen, population patch clamp on CHO cells stably expressing hERG; higher = less effect of the substance
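Note: peak tail current of the secondary pulse compared with the same well before compound.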

human ether-à-go-go-related gene (hERG) potassium channel, sequence (Q12809 whole entry, looked up): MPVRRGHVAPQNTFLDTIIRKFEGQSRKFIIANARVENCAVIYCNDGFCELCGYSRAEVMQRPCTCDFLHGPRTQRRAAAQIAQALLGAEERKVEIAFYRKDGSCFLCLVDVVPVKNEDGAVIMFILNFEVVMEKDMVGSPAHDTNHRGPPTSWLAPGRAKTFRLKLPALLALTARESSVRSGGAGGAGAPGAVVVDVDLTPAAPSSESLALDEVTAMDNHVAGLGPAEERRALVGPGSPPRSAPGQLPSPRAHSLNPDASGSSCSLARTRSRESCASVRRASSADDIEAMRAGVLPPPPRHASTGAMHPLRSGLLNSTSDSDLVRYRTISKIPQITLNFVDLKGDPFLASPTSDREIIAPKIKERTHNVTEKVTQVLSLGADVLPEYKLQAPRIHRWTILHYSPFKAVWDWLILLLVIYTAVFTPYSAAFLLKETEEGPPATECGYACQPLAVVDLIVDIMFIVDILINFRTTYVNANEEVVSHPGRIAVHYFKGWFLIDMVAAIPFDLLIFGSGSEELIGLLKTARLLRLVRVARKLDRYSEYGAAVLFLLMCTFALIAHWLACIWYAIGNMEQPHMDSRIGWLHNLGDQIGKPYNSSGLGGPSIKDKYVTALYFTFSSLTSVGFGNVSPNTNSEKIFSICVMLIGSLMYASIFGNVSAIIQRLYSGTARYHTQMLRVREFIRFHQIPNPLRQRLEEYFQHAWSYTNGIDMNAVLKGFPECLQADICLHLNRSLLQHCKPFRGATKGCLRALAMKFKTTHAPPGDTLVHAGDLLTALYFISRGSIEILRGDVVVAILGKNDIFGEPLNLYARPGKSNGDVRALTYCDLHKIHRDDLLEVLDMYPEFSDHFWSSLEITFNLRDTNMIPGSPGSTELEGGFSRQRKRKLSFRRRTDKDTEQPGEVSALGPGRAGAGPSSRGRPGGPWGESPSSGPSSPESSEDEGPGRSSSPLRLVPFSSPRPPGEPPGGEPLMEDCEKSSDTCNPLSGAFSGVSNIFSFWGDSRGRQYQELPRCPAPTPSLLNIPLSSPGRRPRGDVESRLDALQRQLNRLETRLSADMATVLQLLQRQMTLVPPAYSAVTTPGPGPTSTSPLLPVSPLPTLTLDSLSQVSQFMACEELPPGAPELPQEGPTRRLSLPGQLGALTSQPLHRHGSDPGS

| Structure (SMILES) | hERG current change (%, negative = inhibition) at 10uM [%] |
| --- | --- |
| Cc1ccccc1Nc1nc(N)nc(-c2oc3ccccc3c2C)n1 | 4.69 |
| O=S(=O)(Nc1nc(CN2CCOCC2)nc2sc3c(c12)CCCC3)c1cc(F)ccc1F | -34.9 |
| OC(C#CCCN1CCCCC1)(c1ccccc1)C1CCCCC1 (stereo not shown) | -46.3 |
| CN(C)c1ccc(Nc2cc(Cl)ncn2)cc1 | 1.65 |
| Cc1cccc(-n2nnnc2SCC(=O)NCC2(N3CCOCC3)CCCCC2)c1C | -57.9 |
| O=C(Nc1ccccc1C(=O)Nc1ccc(Br)cn1)c1cccc([N+](=O)[O-])c1 | 16.6 |
| Cn1c(CCN2CCCC2)nc2cc(NS(=O)(=O)c3ccc(Cl)cc3)ccc21 | -84 |
| O=C(OCC#CCSc1nnc(-c2ccccc2)o1)c1cccs1 | -17.7 |
| CCOC(=O)N1CCC(N(CCN(C)C)C(=S)Nc2cccc(C)c2)CC1 | 4.81 |
| CCC1(C)Cc2c(sc3nnn(CC(=O)Nc4ccccc4)c(=O)c23)CO1 (stereo not shown) | -27.3 |
| Cc1cc(C)n2nc(C(=O)Nc3ccc(S(=O)(=O)N(C)C)cc3)nc2n1 | -2.93 |
| CCOC(=O)CCCCC(=O)c1[nH]c(=O)[nH]c1CN1CCOCC1 | 20 |
| COc1ccc(OC)c(NC(=O)C(C)Oc2ccc(Br)cc2)c1 (stereo not shown) | 5.96 |
| COC(=O)/C=c1\sc2ncnn2c1=O | 3.63 |
| O=C(c1oc(=O)c2ccccc2c1-c1ccccc1)N1CCN(C2CCCCC2)CC1 | -61.6 |
| O=C1NC(=O)C(CCc2ccncc2)(Cc2ccc(OCc3ccccc3)cc2)C(=O)N1 | 11.8 |
| O=[N+]([O-])c1ccc(NC(=S)N/C(=N/CS(=O)(=O)c2ccccc2)c2ccccc2)cc1 | -25.1 |
| Cc1nonc1OCCN1CCN(c2ccccc2[N+](=O)[O-])CC1.Cl | -37.2 |
| CC(=O)Nc1ccc(NC(=O)c2cc(=O)c3ccc(C)cc3o2)cc1 | 17.4 |
| Cc1ccccc1CN1CCc2cc([N+](=O)[O-])ccc21 | 19.1 |
| Cc1cc(C)cc(N(CC(=O)NCc2ccc(F)cc2)C(=O)CCC(=O)Nc2ccccn2)c1 | 18.7 |
| O=C(Nc1cccc([N+](=O)[O-])c1)Nc1ccc2c(c1)OCCO2 | -1.17 |

| Structure (SMILES) | hERG current change (%, negative = inhibition) at 10uM [%] |
| --- | --- |
| COc1ccc(CNCCC(c2ccccc2)C2CCOC(C)(C)C2)cc1 (stereo not shown) | -52.1 |
| Cc1ccc(NC(=O)OCc2cncs2)cc1 | 2.29 |
| Cc1cc(C)c2c(-n3cccc3)c(C(=O)NNS(=O)(=O)c3ccc(Cl)cc3)sc2n1 | 0.175 |
| S=c1[nH]nc(Cc2cccs2)n1-c1cccc2ccccc12 | -10.4 |
| Clc1nc(CN2CCOCC2)nc2sc3c(c12)CCC3 | 14.5 |
| CCOC(=O)c1c(NC(=S)Nc2ccccc2)sc(C)c1C | 4.49 |
| CCN1CCN(C(c2ccccc2F)c2nnnn2Cc2ccc3c(c2)OCO3)CC1.Cl (stereo not shown) | -37.6 |
| COc1ccc(OC)c(NC(=O)CCCNC(=O)c2ccc(Cl)cc2)c1 | -9.27 |
| COc1ccc(CCN=C(N)NS(=O)(=O)c2ccc(C)cc2)cc1OC | 6.05 |
| COc1ccc(N(CC(=O)N2CCN(c3ccc(Cl)cc3)CC2)S(=O)(=O)c2c(C)n[nH]c2C)cc1 | -10.1 |
| Cc1cc(Cl)ccc1OCCCC(=O)NC1CCN(C)CC1 | -51.2 |
| O=C(OC(C(=O)NCc1ccco1)c1ccc(Cl)cc1)c1cccs1 (stereo not shown) | 17.6 |
| COc1cccc(C2=CC(=O)C[C@H](c3ccc(Cl)cc3)C2)c1 | 15.4 |
| Cn1c(SCC(=O)c2ccccc2)nnc1C1COc2ccccc2O1 (stereo not shown) | -11.9 |
| O=c1c2ccccc2nc2n1C(CSc1ccccc1)CS2 (stereo not shown) | -19.6 |
| NC(=O)c1noc(C(=O)N(CC(=O)NC2CCCC2)Cc2ccc3c(c2)OCO3)c1N | -7.94 |
| O=C(CSc1ccc(Cl)cc1)NCc1ccncc1 | -14.2 |
| Cc1ccc(S(=O)(=O)N2CCC(C(=O)NNC(=O)c3ccccc3)CC2)cc1 | 18.9 |
| COc1ccccc1NC(=O)CCS(=O)(=O)c1ccccc1 | 12.7 |
| O=C(O)c1ccc(NS(=O)(=O)c2cc(Cl)sc2Cl)cc1 | 21.3 |
| O=C(COc1cccc(-n2cnnn2)c1)Nc1ccccc1 | -26.4 |
| CCCN(Cc1nnc(-c2cccs2)o1)C(=O)c1cccc(S(=O)(=O)N2CCOCC2)c1 | -25.3 |

| Structure (SMILES) | hERG current change (%, negative = inhibition) at 10uM [%] |
| --- | --- |
| CC1CCCCN1CCCNc1ccc(C(CC(N)=O)NC(=O)Cc2cccc3ccccc23)cc1[N+](=O)[O-] (stereo not shown) | -14.6 |
| CSCCC(NC(=O)c1ccco1)C(=O)N1CC=C(c2ccccc2)CC1 (stereo not shown) | -48 |
| CC1Cc2ccccc2N1C(=O)COC(=O)C1(c2ccccc2F)CCCC1 (stereo not shown) | -5.21 |
| COc1ccc(-c2cn(CCC(=O)O)c(-c3ccc(Cl)nc3)n2)cc1 | 9.6 |
| Cl.OCCN(CCO)CC(O)CN(c1ccccc1)c1ccccc1 (stereo not shown) | -14.6 |
| CCn1c2c(c3cc(C(=O)O)ccc31)CCCC2=O | 18.5 |
| O=C(c1ccc([N+](=O)[O-])cc1)N1CCSC1c1ccccc1Cl (stereo not shown) | 7.77 |
| N#CCCN1CCN(C(=S)c2ccc(-c3ccc(Cl)c(Cl)c3)o2)CC1 | -14.1 |
| O=C(CCn1c(=O)c2ccccc2n(Cc2cccnc2)c1=O)NCc1ccc2c(c1)OCO2 | -5.1 |
| CN(C)/C=C/C(=O)c1ccc(C(F)(F)F)cc1F | 15.3 |
| Cc1ccc(C(=O)NCc2ccco2)c(C)c1 | 20.5 |
| O=C(c1ccco1)N1CCN(c2ncnc3scc(-c4ccc(F)cc4)c23)CC1 | -70.2 |
| COc1ccc(-c2nn(CCC#N)cc2C(=O)NCc2ccccc2)cc1[N+](=O)[O-] | -59.7 |
| CCOC(=O)c1cccc(NC(=O)C2CCCO2)c1 (stereo not shown) | 4.7 |
| C=C(C)CCC(C)N1CCC(n2nccc2NC(=O)CCCc2ccccc2)CC1 (stereo not shown) | -74.2 |
| Clc1ccccc1Nc1nnc(-c2ccncc2)s1 | -6.07 |
| CCOC(=O)c1cn2nc(N3CCCC3)ccc2n1 | 1.32 |
| CN1CCN(Cc2ccc(-c3ccc(Cl)cc3)o2)CC1 | -31.7 |
| O=C(C1CCC(=O)N(C2CC2)C1)N1CCN(c2ccc(Cl)cc2)CC1 (stereo not shown) | -38.1 |
| Cc1ccc(C(=O)N/C(=C\c2ccc(F)cc2)C(=O)NCCN2CCOCC2)cc1 | -75.6 |
| O=C1c2ccccc2N2C(=O)c3ccccc3[C@H]2N1c1ccccc1 | -22.4 |
| C=CCn1c(SCC(=O)N(CC)C2CCS(=O)(=O)C2)nc2ccccc2c1=O (stereo not shown) | -79.2 |

| Structure (SMILES) | hERG current change (%, negative = inhibition) at 10uM [%] |
| --- | --- |
| O=C(NCc1cccc(Br)c1)c1cc(-c2ccccc2)nn1CC1CC(c2cccnc2)=NO1 (stereo not shown) | -62.8 |
| CCn1c(CCNC(=O)c2cccs2)nnc1SCC(=O)NC1CCCCC1 | 0.651 |
| O=C(CSc1nnc(CNC(=O)c2ccco2)o1)c1ccccc1 | 4.14 |
| COc1ccccc1NC(=O)COc1ccc(Br)cc1CNCCCN1CCOCC1.Cl | -58.6 |
| Fc1cccc(NCc2ccoc2)c1 | -7.89 |
| CC(C)OCCCN1C=C2C(=O)C(C)(OC(=O)CCc3ccccc3)C(=O)C=C2C=C1c1ccc(C#N)cc1 (stereo not shown) | -71.3 |
| O=S(=O)(c1ccc(Cl)cc1)N1CCC(c2nc3ccccc3[nH]2)CC1 | 1.05 |
| CCC(C)n1c(=N)c(C#N)cc2c(=O)n3cccc(C)c3nc21 (stereo not shown) | -66.9 |
| CC(C)C1=C2OC(N)=C(C#N)C(C#N)=C2C(C)CC1 (stereo not shown) | 9.98 |
| O=C(CN1CCC(n2nnc3cc(C(F)(F)F)ccc32)CC1)N1CCc2ccccc21 | -19.9 |
| N/C(=N\OC(=O)c1ccc2ccccc2c1)c1cccc([N+](=O)[O-])c1 | 5.05 |
| CNC(=O)c1ccsc1NC(=O)C1CCCN1S(=O)(=O)c1cccs1 (stereo not shown) | 7.6 |
| CCC(c1nnc(SCC(=O)Nc2ccc(C(C)=O)cc2)n1C1CCCCC1)N(C)C (stereo not shown) | -9.96 |
| O=C(CSc1nc2cccnc2n1Cc1ccccc1)N1CCCC1 | -63.7 |
| COc1ccc(CN(C)C(=O)CNC(=O)CNC(=O)c2ccc(Cl)cc2Cl)cc1F | -43.5 |
| CCN(c1ccccc1)S(=O)(=O)c1ccc(OC)c(NC(=O)Cn2cnc3c2c(=O)n(C)c(=O)n3C)c1 | -66 |
| CSc1ccc(/C=C/C(=O)c2ccc(NC(=O)Cc3ccccc3)cc2)cc1 | -4.59 |
| N#Cc1cccnc1N1CCN(C(=O)c2cccc3c2C(=O)c2ccc(Cl)cc2S3(=O)=O)CC1 | -56.6 |
| Cc1cccc(N2CCN(Cc3ccc4c(c3)OCO4)CC2)c1C | 3.83 |
| CC(C)CCCN1C(Nc2ccccc2)=NC[C@@H]1C | -11.4 |
| O=C(Nc1sc2c(c1C(=O)O)CCCCC2)c1cccnc1 | 16.7 |
| C=CCn1cccc(C(=O)Nc2ccc(C)c(C)c2)c1=O | -71.9 |
